Compounds with a hit are over-represented: about 2.7% of the library has one in this group of screens.
MITF act: MITF TRPM1 promoter activation in melanoma cells; SK-MEL-5 TRPM1-promoter luciferase, 24 h; % of positive control, neutral wells = 0; activation, % at 12.5 µM; 300,000 compounds, 0.75% hits;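 active = mean activation of at least 80% with every replicate also reaching 80%; inconclusive = mean reaches 80% but some replicate falls short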
HIV Env fusion: blocks HIV Env-driven cell-cell fusion; 360,000 compounds, 1.1% hits; HeLa-JRFL Env/CEM21 cell fusion, luciferase; inhibition, % at 12.3 µM; AID 651610;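 active = mean replicate inhibition score of at least 50 and every replicate individually at or above 50; inconclusive = only one of the two criteria met; inactive = mean below 50 and not all replicates reaching 50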
GSIS activator: GLuc luminescence reporter in INS-1E cells, primary screen for activators of glucose-dependent secretion of insulin; INS-1E GLuc reporter insulin secretion, 2-3 h; activation, % at 16.6 µM; 370,000 compounds, 0.61% hits;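 active = lowest replicate activation of at least 40%, so every replicate reaches that level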
CFTR F508del cor: CFTR F508del correction in bronchial cells. 350,000 compounds, 0.36% hits. AID 720511. activity (quench increase), % at 7.58 µM. CFBE cells, YFP halide quenching; stimulated with forskolin plus potentiator P3; % fluorescence drop versus neutral controls;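 active = mean added fluorescence quench of at least 8% versus neutral control, with both replicates also reaching 8%; inconclusive = only one of the mean or replicate conditions met; inactive = mean below 8% and not both replicates reaching 8%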;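 note: cells transiently co-express mutant CFTR-F508del with the halide-sensitive YFP; corrector assay measuring rescue of mutant channel to the surface after 24 h compound exposure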
Wnt bcat act: activators of Wnt/beta-catenin signaling; activation, % at 9.35 µM; 300,000 compounds, 1.2% hits; Wnt/beta-catenin reporter cell assay, activator, plate reader; AID 743398; in the data active = activation above about 30%, passing the limit was not always enough; inconclusive = no clear call, values can overlap the other calls
Numbers stand for hits; 0 = inactive; ? = inconclusive; - = not tested or not shown; [ ] = dose if it differs, or a comment.

SMILES	MITF act	HIV Env fusion	GSIS activator	CFTR F508del cor	Wnt bcat act
CCCN(C)C[C@@H]1Oc2cc(-c3ccc(F)cc3)ccc2S(=O)(=O)N([C@H](C)CO)C[C@@H]1C	-	0	0	0	-
c1ccc2nc3c(nc2c1)c1ccccc1n3CCN1CCOCC1	0	0	72	-	-
COc1ccc(-c2coc3c(C(=O)NCc4cccc(Cl)c4)cccc23)c(C)c1	-	?	-	0	0
CC1(C(=O)Nc2nc3ccccc3s2)CC1(Br)Br (stereo not drawn)	83	0	0	0	0
C[C@@H]1CCCCO[C@@H](CN(C)Cc2ccncc2)[C@H](C)CN([C@H](C)CO)C(=O)c2cc(NC(=O)Nc3cccc4ccccc34)ccc2O1	-	0	0	0	-
Brc1ccccc1-n1nnc(-c2nccs2)n1	90.8	0	0	0	45.1
COC(=O)C(CC(C)C)N(Cc1cc(OC)cc(OC)c1)S(=O)(=O)c1ccccc1Br (stereo not drawn)	0	59	0	0	0
Cc1ccccc1-c1ccc(C2[C@@H]3CN(C(=O)C4CCC4)C[C@H]2N3)cc1 (stereo partly drawn)	-	-	0	-	-
OC[C@H]1O[C@@H](n2cnc3c(Nc4ccccc4)ncnc32)[C@H](O)[C@@H]1O	0	0	-	0	0
COc1cccc(-c2nc(-c3ccc(C(=O)O)cc3)no2)c1	0	0	-	0	0
Oc1cccc2ccc(/C=C/c3ccccc3Br)nc12	0	0	0	0	0
O=C(C[n+]1ccc(C(=O)N/N=C/c2ccc(OCc3ccccc3)cc2)cc1)c1ccccc1	134	-	0	0	0
O=C(COc1ccccc1C(=O)c1cnn(-c2ccccc2)c1)Nc1ccc2ccccc2c1	113.6	0	-	-	0
CCOC(=O)C1CCCN(C(=O)c2ccc3c(=O)n(CCOC)c(=S)[nH]c3c2)C1 (stereo not drawn)	0	66	-	-	-
COc1ccc2c(c1)CC/C(=C/c1ccccn1)C2=O	0	0	0	0	0
CC1CCN(S(=O)(=O)c2ccc(Oc3ccc([N+](=O)[O-])cc3)cc2)CC1	0	72	0	-	0
Cc1cccn2cc(CNS(=O)(=O)c3ccc4ccccc4c3)nc12	0	?	65	0	0
CCc1nc(SCC(=O)c2ccccc2)c2c(=O)n(C)c(=O)n(C)c2n1	0	0	40.7	0	0
COc1ccc(S(=O)(=O)N(C)C[C@@H]2OCCCC[C@@H](C)Oc3ccc(NS(=O)(=O)c4ccc(F)cc4)cc3C(=O)N([C@@H](C)CO)C[C@@H]2C)cc1	-	0	0	0	-
COc1ccc(C(=Cc2ccccc2[N+](=O)[O-])C(=O)O)cc1	0	0	0	0	49
Cc1ccc(C(=O)NCCN(C)C)c(C)c1	0	0	-	-	0
Cc1cccc(S(=O)(=O)N2CC[C@H]3[C@@H](CO)N(C)c4ccc(-c5ccccc5F)cc4[C@H]32)c1	-	-	0	0	-
Nc1nc2ccccc2n1/N=C/c1cccnc1	0	0	-	-	-
CCN(CCCn1c(SCC#N)nc2ccccc2c1=O)c1ccccc1	0	62.2	-	-	-
C[C@@H]1CN([C@@H](C)CO)C(=O)c2cccc(NC(=O)C3CCCCC3)c2O[C@H]1CN(C)Cc1ccc2c(c1)OCO2	-	-	0	0	-
SMILES	MITF act	HIV Env fusion	GSIS activator	CFTR F508del cor	Wnt bcat act
COc1ccc(C)cc1NC(=O)Nc1cnccn1	0	0	0	0	0
CO[C@@H]1CN(C)C(=O)c2cc(NC(=O)Nc3ccccc3)ccc2OC[C@@H](C)N(C(=O)Nc2c(C)noc2C)C[C@@H]1C	-	-	0	0	-
CS/C(Nc1cc(Cl)ccc1Cl)=C(/C#N)C(=O)c1ccco1	-	0	-	0	37
COc1ccc2oc(C(=O)Nc3ccccn3)c(C)c2c1	0	0	0	0	43
COCC(=O)Nc1ccc2c(c1)OC[C@@H](C)N(Cc1ccccc1)C[C@H](C)[C@@H](OC)CN(C)C2=O	-	-	0	0	-
C[C@@H]1CCCCO[C@H](CN(C)C(=O)CCC(F)(F)F)[C@@H](C)CN([C@@H](C)CO)C(=O)c2cc(NC(=O)CCCCCC(=O)Nc3ccccc3N)ccc2O1	-	0	0	0	-
Fc1ccc(/C=N/c2c(-c3ccc(F)cc3)nc3n2CCS3)cc1	0	-	62.3	-	-
COCC#Cc1ccc2c(c1)O[C@H](CN(C)C(=O)CC1CC1)[C@H](C)CN([C@@H](C)CO)S2(=O)=O	-	0	0	0	-
Clc1ccc2nc(CSCc3ccccc3)cn2c1	0	0	0	0	67
Cc1cnc(NC(=O)Cc2c[nH]c3ccccc23)s1	0	-	0	0	0
CN(c1ccc(C(=O)NCCSC(C)(C)C)cc1)S(=O)(=O)c1ccccc1	0	0	0	0	44
O=C(Nc1cccnc1Cl)c1cc(-c2ccc(F)cc2)on1	0	0	0	0	0
COc1ccc(-c2coc3cc(O[C@@H]4O[C@H](CO)[C@@H](O)[C@H](O)[C@H]4O)ccc3c2=O)cc1	0	0	0	0	?

Compound activity (PubChem)
